The source of these data is the supplement of paper PMC10681739.

For the experiment, the target named is T1, ETS1 (UniProt P14921).
T1 sequence: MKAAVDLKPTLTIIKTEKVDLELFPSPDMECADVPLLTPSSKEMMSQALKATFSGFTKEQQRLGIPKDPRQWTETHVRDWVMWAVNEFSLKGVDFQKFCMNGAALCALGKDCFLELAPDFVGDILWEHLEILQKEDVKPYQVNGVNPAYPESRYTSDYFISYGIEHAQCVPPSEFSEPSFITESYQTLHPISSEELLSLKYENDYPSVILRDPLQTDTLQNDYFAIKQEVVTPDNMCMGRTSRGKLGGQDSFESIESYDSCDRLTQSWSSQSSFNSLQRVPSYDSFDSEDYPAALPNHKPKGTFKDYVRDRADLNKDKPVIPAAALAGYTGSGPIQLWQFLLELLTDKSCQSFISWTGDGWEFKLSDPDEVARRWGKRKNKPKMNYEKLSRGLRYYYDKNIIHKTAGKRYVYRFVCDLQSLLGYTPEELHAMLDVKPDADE
Description: ETS1 binding intensity (PBM fluorescence), ETS1 alone (arbitrary fluorescence units); higher = stronger binding. As to conditions: ETS1 concentration 1 nM; RUNX1 concentration 0 nM.
In turn, CCAGAAAGCTCCTCCTTCCGCCACAACACGATCACT had an ETS1 binding intensity of 538.

The sequence TGAATATTCTTCCGCACGTACCCACATGGCTCACTT showed an ETS1 binding intensity of 486.

The sequence ACACCGCTCAGGAAGACAAAGCCACACCTCACACCA came in with an ETS1 binding intensity of 443.

AGAATTACCAGGAAGCCGAGCGCTGCGGGCTAGCGG registered an ETS1 binding intensity of 518.

As to GAAAGCACGTGTTTCCTGCGGCTGCACCCCAGCACC, the ETS1 binding intensity came out at 479.

Take TACCACTGAAAGGATGTGCGGGTAGAAATGAGCAAT: the ETS1 binding intensity worked out at 830.

GGTTGTGGAGTAGGATGTGGTGTCTAGCTTTCAGCA returned an ETS1 binding intensity of 588.

The sequence GCTTCGTTTCCCGCCGGGGCTCACCGCGCCCCCCTA registered an ETS1 binding intensity of 621.

ACTTACTTCCCGACGTCACAGCCTCCGACACCACAG registered an ETS1 binding intensity of 471.

As for GGCCGGAAGCGCTCTCGTTGGCCCTGCGGCGCTGGA, the ETS1 binding intensity amounted to 2120.

In turn, TGGCTTCCTGTCTGTCCTTCATCAGCCCACAGAGGC registered an ETS1 binding intensity of 517.

Consider GGGGCGCTGCGCAGGAAGCCGCAGTCCCTCTGCGGA, for which the ETS1 binding intensity was 930.

CTAGGGAGAGGATGTGAGTTTGTCTGTGGGGGTGGT registered an ETS1 binding intensity of 796.

Regarding GTCCCCTCCCCAGGATGTGGCCACCCGCTAGAGCAT, the ETS1 binding intensity came out at 1030.

On to GAATCACCATTTCCTCACTCCCACACAACCATGTTG, for which the ETS1 binding intensity was 485.

CATCTACTGAGGAAGTGTAAGCCACAATAAGAAGCC displayed an ETS1 binding intensity of 641.

CAGATTCGTGTTTCCGTGCCCGCAGCTCCGTCAGCT yielded an ETS1 binding intensity of 467.

AAGGACCGACCCGTTTTCCGCCCGCAGCGGAGCTTG: the ETS1 binding intensity was found to be 439.

In turn, CTGCGTCCCGGAAGGAGCGAGCTTGCGGAGCGTGAA gave an ETS1 binding intensity of 710.

AAAACCTTGTTGAAAGGATGTGGCTTAGCGAGAGGT returned an ETS1 binding intensity of 1140.

GCAAGGTGGAGAGGAGGATGTGGCTTACCAGCAATT came in with an ETS1 binding intensity of 1280.

The sequence AAGCTTCCTGGCCCTTTAAAAATGGCGGTTCCGCAC returned an ETS1 binding intensity of 519.

Turning to CTTGCTCCCCACTTCCTACCACATTCAATGCCCGGA, the ETS1 binding intensity was determined as 523.

For TTGGAGACACACAAAGGATGTGGGCTGTGCGTGTGT, the ETS1 binding intensity came out at 1380.

Consider ACACCGCTCAGGAAGACAAAGCCACACCTCACACCG, for which the ETS1 binding intensity stood at 457.

As for TGAATCATGACAGAGGAAGTGTGGTTCTGTGATTAC, the ETS1 binding intensity is 1760.

On to ATCAAAGAACGGATATTGCTGTGACACCGCGGGGAC, for which the ETS1 binding intensity worked out at 1380.

Consider GGGCTTCAGCGGATGAACAAGGTTACCACGGGGAGT, for which the ETS1 binding intensity came out at 459.

TGATGCAGGAAGGGGTGGAGTCACCACAGGAGGTAG: the ETS1 binding intensity was found to be 827.

The sequence TTCTGCTACATCCTGCCCACTCCCTGTGGCTTCCAC showed an ETS1 binding intensity of 1090.

Turning to TCCAGTGCCGCCGCCGGAAAACCGCAGCGGCGGCGG, the ETS1 binding intensity is 887.

TCAAGAGGGTGTGGAGGAAGTGGGTTACAAGCACTT returned an ETS1 binding intensity of 1450.

As for TGTTTACTTCCTGGAGGCACTTTGGTTTTTCTTTCT, the ETS1 binding intensity was found to be 490.

In the case of CAACAAGAGGAAATCAGAAACACTGAAGCCACAGCT, the ETS1 binding intensity was determined as 420.

CAGCTTTCCGGCCTGCAGCACAGGCAATGTGGTTTT: the ETS1 binding intensity was found to be 341.

As to TGAGAAGGCAGGATAAGTGACCACATATTTATGCCA, the ETS1 binding intensity amounted to 435.

In the case of TTTTCCCACTTCCTAGGTTGTGGTGGGGATTACACA, the ETS1 binding intensity was 475.

In the case of CCAGAGCAGGATGTTCTGCTGTGGCTAGATAAGCCC, the ETS1 binding intensity was determined as 907.

In turn, AGGGCGCCGCTTCCGGGAGCCCGCAAGCGGCCTCCG came in with an ETS1 binding intensity of 606.

TTTCCTACAGAAGGATGTGGTTGGTGGGTTTGGTTT registered an ETS1 binding intensity of 619.
